Reference: PubChem BioAssay AID504832 (National Center for Advancing Translational Sciences (NCATS), 2011)
Hit rate of the full screen: of about 310,000 compounds, about 18,000 (5.8%) were called active. Where a call stands in place of a potency, no number is given. Not shown: some 22% with an inconclusive outcome. The sample holds actives, similar compounds and a random draw of the others, so the mix is not that of the screen. Calls follow the shape of the dose curve; as a rule, active = well fitted inhibition curve with a large enough effect; inconclusive = small, poorly fitted or top-dose-only effect, or another doubt; inactive = no such curve, though single readings can be large or run the other way.

experiment: Primary qHTS for delayed death inhibitors of the malarial parasite plastid, 48 hour incubation; conditions: P. falciparum luciferase growth in erythrocytes; series mostly up to 28.7 µM
Method in brief: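 Luciferase-expressing P. falciparum in infected erythrocytes (2% hematocrit, 0.1% parasitemia final) in RPMI 1640/0.5% Albumax were exposed to compound for 48 hours at 37 C, 5% CO2; growth read as luminescence.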
Potency is read from the fitted curve at half-maximal effect.

| SMILES | Potency |
| --- | --- |
| CCc1ccccc1NC(=S)Nc1cc(OC)c(NC(=O)C(C)C)cc1OC | inactive |
| Cc1cc(C)cc(NC(=O)NCc2ccccn2)c1 | inactive |
| CCC(C)C(NC(=O)C1CCC(=O)N1C(=O)OCc1ccccc1)C(=O)NC(C(=O)N1CCCC1C(N)=O)C(C)CC (stereo not given) | inactive |
| COCCNC(=O)c1ccccc1NS(=O)(=O)c1ccc(C)c([N+](=O)[O-])c1 | inactive |
| C#Cc1ccc([C@@H]2C=C(C(=O)O)O[C@H](OCCCCO)C2)cc1 | inactive |
| CCOC(=O)CCCNC(=O)COC(=O)/C=C/c1ccc2c(c1)OCO2 | inactive |
| Cn1nnnc1SCc1cc(=O)[nH]c2ccccc12 | inactive |
| CCn1c2ccccc2c2cc(NC(=O)COC(=O)c3ccccc3Br)ccc21 | inactive |
| COc1ccc(C(=O)Nc2ccccc2C(=O)N2CCN(c3ccccc3)CC2)cc1 | inactive |
| CCN(CC(=O)Nc1cc(Cl)ccc1C)C(=O)CN1C(=O)NC2(CCCC2)C1=O | inactive |
| O=c1c(-c2cccc(Cl)c2)c[nH]n1-c1ccccc1 | 3.7 µM (active) |
| Cc1ccc(-c2csc(NC(=O)c3cnccn3)n2)cc1C | inactive |
| Cc1oc(-c2ccccc2F)nc1CS(=O)CC(=O)NCCN1CCCCC1C (stereo not given) | inactive |
| Cc1ccc(NC(=O)CN2CCC3(O)CCCCC3C2c2ccc3c(c2)OCO3)c(C)c1 (stereo not given) | 10.4 µM (active) |
| Cc1ccc(NS(=O)(=O)c2ccc(F)cc2)nc1 | inactive |
| CN1CCc2c(sc3c2c(NCc2ccco2)nc2nnnn23)C1 | inactive |
| CC(C)NC(=S)NN=C1CCCCCCCCCCC1 | 11.7 µM (active) |
| Cc1ccc(CC2C(=O)N(c3ccc(F)cc3)C(=O)C2C)cc1 (stereo not given) | inactive |
| Cn1ccc(NC(=O)Nc2ccc(Cl)cc2)n1 | inactive |
| COc1ccccc1CNS(=O)(=O)CC12CCC(CC1=O)C2(C)C (stereo not given) | inactive |
| CCn1c(CC(=O)Nc2ccccc2C)nnc1SCC(=O)NC1=NCCS1 | inactive |
| O=C(CN(c1cc(C(F)(F)F)ccc1Cl)S(=O)(=O)c1ccccc1)NCc1cccnc1 | inactive |
| Cc1ccc(NC(=O)CN(C)C(=O)COC(=O)C(C)(C)Oc2ccc(Cl)cc2)cc1 | inactive |
| CCOc1ccccc1NC(=O)NC1CCCCCCC1 | inactive |
| Cc1cc(C)c(S(=O)(=O)c2ccc(F)cc2C)c(=O)[nH]1 | inactive |
| O=C(CN1C2=NCCN2c2ccccc21)c1cccs1 | inactive |
| COc1ccc(S(=O)(=O)N2CCN(C(C)C(=O)Nc3ccc(C(C)C)cc3)CC2)cc1 (stereo not given) | 10.4 µM (active) |
| CCOC(=O)c1[nH]ncc1CN1CCCC(C(=O)c2ccc(OC)cc2C)C1 (stereo not given) | inactive |
| c1ccc(-c2cn3c(n2)CCc2ccc4cccnc4c2-3)cc1 | 10.4 µM (active) |
| O=C(NCCc1ccccc1)C1CCC(Cn2c(=O)c3ccccc3n(Cc3cccnc3)c2=O)CC1 (stereo not given) | 11.7 µM (active) |
